Experimental data as given in PubChem BioAssay AID1159580 (chemical genetic matrix, 2015).
Where “and” joins values, the source holds several entries; their conditions need not be identical. Equal values may be shown once. About 2,000 (36%) of roughly 5,500 compounds were called active. Not shown: some 18% with an inconclusive outcome. Cut-off read from the data, not from the text of the source: active = normalized growth mostly below about 0.91 (no sharp cut-off); inconclusive = no clear call, values can overlap the other calls; inactive = mostly above about 0.92. The list shows a part of the results.

Assay: chemical genetic growth profiling, strain panel (AID 1159580);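 note: tested at 20 µM; growth read once vehicle control cultures reached saturation at 30 °C; 1 = growth at the plate median or of vehicle wells; lower values mean less growth of the strain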
Settings: S. cerevisiae deletion strains, growth OD

Measured: normalized growth

Cc1cccc(Nc2ccccc2C(=O)O)c1C
0.907 (active) and 0.891 (inactive): locus YHR030C, strain SLT2, stronger effect = lower value
inactive: locus YAL021C, strain ccr4, stronger effect = lower value 0.934 | locus YAL026C, strain drs2, stronger effect = lower value 0.929 | locus YBL061C, strain skt5, stronger effect = lower value 0.924 | locus YBR009C, strain hhf1, stronger effect = lower value 0.951 | locus YBR021W, strain FUR4, stronger effect = lower value 0.853 | locus YBR023C, strain chs3, stronger effect = lower value 0.919 | locus YBR231C, strain swc5, stronger effect = lower value 0.915 | locus YCL011C, strain gbp2, stronger effect = lower value 0.922 | locus YDL005C, strain med2, stronger effect = lower value 0.946 | locus YDL035C, strain GPR1, stronger effect = lower value 0.921 | locus YDL074C, strain BRE1, stronger effect = lower value 0.898 | locus YDL101C, strain DUN1, stronger effect = lower value 0.994 | locus YDL134C, strain PPH21, stronger effect = lower value 0.904 | locus YDL185W, strain tfp1, stronger effect = lower value 0.984 | locus YDR069C, strain doa4, stronger effect = lower value 0.988 | locus YDR159W, strain sac3, stronger effect = lower value 0.898 | locus YDR195W, strain ref2 1.08 | locus YDR334W, strain swr1, stronger effect = lower value 0.908 | locus YDR335W, strain msn5, stronger effect = lower value 0.923 | locus YEL003W, strain gim4, stronger effect = lower value 0.937 | locus YER015W, strain faa2, stronger effect = lower value 0.936 | locus YER155C, strain BEM2 (second series), stronger effect = lower value 0.904 | locus YFR010W, strain ubp6, stronger effect = lower value 0.986 | locus YGL078C, strain dbp3, stronger effect = lower value 0.959 | locus YGL173C, strain kem1, stronger effect = lower value 0.911 | locus YGL227W, strain vid30, stronger effect = lower value 0.917 | locus YGL240W, strain doc1, stronger effect = lower value 0.967 | locus YGL248W, strain PDE1, stronger effect = lower value 0.936 | locus YGR078C, strain PAC10, stronger effect = lower value 0.897 | locus YGR252W, strain gcn5, stronger effect = lower value 0.854 | locus YHR013C, strain ard1, stronger effect = lower value 0.967 | locus YHR079C, strain IRE1, stronger effect = lower value 0.883 | locus YHR142W, strain chs7, stronger effect = lower value 0.887 | locus YIL066C, strain RNR3, stronger effect = lower value 0.915 | locus YIL073C, strain SPO22, stronger effect = lower value 0.905 | locus YIL125W, strain kgd1, stronger effect = lower value 0.985 | locus YJL095W, strain BCK1, stronger effect = lower value 0.8 and 0.923 | locus YJL115W, strain asf1, stronger effect = lower value 0.908 | locus YJL164C, strain tpk1, stronger effect = lower value 0.948 | locus YJL166W, strain qcr8, stronger effect = lower value 0.929 | locus YJL187C, strain SWE1 (second series), stronger effect = lower value 0.932 | locus YJR043C, strain POL32, stronger effect = lower value 0.942
active: locus YAL013W, strain DEP1, stronger effect = lower value 0.89 | locus YAL030W, strain snc1, stronger effect = lower value 0.913 | locus YBR171W, strain sec66, stronger effect = lower value 0.843 | locus YBR229C, strain ROT2, stronger effect = lower value 0.912 | locus YBR279W, strain paf1, stronger effect = lower value 0.921 | locus YCL016C, strain dcc1, stronger effect = lower value 0.913 | locus YCL029C, strain bik1, stronger effect = lower value 0.907 | locus YCL061C, strain MRC1, stronger effect = lower value 0.894 | locus YCL069W, strain vba3, stronger effect = lower value 0.912 | locus YCR088W, strain abp1, stronger effect = lower value 0.895 | locus YDL040C, strain nat1, stronger effect = lower value 0.92 | locus YDL192W, strain arf1, stronger effect = lower value 0.834 | locus YDR001C, strain nth1, stronger effect = lower value 0.893 | locus YDR101C, strain arx1, stronger effect = lower value 0.885 | locus YDR137W, strain rgp1, stronger effect = lower value 0.739 | locus YDR150W, strain NUM1, stronger effect = lower value 0.894 | locus YDR162C, strain NBP2, stronger effect = lower value 0.806 | locus YDR297W, strain sur2, stronger effect = lower value 0.912 | locus YDR318W, strain mcm21, stronger effect = lower value 0.882 | locus YDR388W, stronger effect = lower value 0.869 | locus YDR392W, strain spt3, stronger effect = lower value 0.593 | locus YDR502C, strain sam2, stronger effect = lower value 0.864 | locus YEL037C, strain rad23, stronger effect = lower value 0.909 | locus YEL061C, strain CIN8 (second series), stronger effect = lower value 0.887 | locus YEL061C, strain CIN8, stronger effect = lower value 0.904 | locus YER016W, strain bim1, stronger effect = lower value 0.918 | locus YER110C, stronger effect = lower value 0.859 | locus YER111C, strain swi4, stronger effect = lower value 0.907 | locus YER155C, strain BEM2, stronger effect = lower value 0.868 | locus YER167W, strain BCK2, stronger effect = lower value 0.867 | locus YGL086W, strain mad1, stronger effect = lower value 0.884 | locus YGL167C, strain pmr1, stronger effect = lower value 0.851 | locus YGL253W, strain hxk2, stronger effect = lower value 0.897 | locus YGR135W, strain pre9, stronger effect = lower value 0.858 | locus YGR229C, strain SMI1, stronger effect = lower value 0.729 | locus YHR027C, strain rpn1, stronger effect = lower value 0.906 | locus YHR079C, strain IRE1 (second series), stronger effect = lower value 0.887 | locus YHR094C, strain hxt1, stronger effect = lower value 0.872 | locus YHR129C, strain ARP1, stronger effect = lower value 0.911 | locus YHR200W, strain rpn10, stronger effect = lower value 0.872 | locus YIR030C, strain dcg1, stronger effect = lower value 0.863 | locus YJL092W, strain hpr5, stronger effect = lower value 0.908 | locus YJL095W, strain BCK1 (second series), stronger effect = lower value 0.918 | locus YJL129C, strain trk1, stronger effect = lower value 0.697 | locus YJL134W, strain LCB3, stronger effect = lower value 0.894 | locus YJL154C, strain vps35, stronger effect = lower value 0.904 | locus YJL168C, strain set2, stronger effect = lower value 0.868 | locus YJL187C, strain SWE1, stronger effect = lower value 0.922 | locus YJR066W, strain TOR1, stronger effect = lower value 0.81
